Data on 6 compounds can be found in PubChem BioAssay AID720697 (Broad Institute, 2013).

Entries with a potency or affinity are not part of this list. Records with an inconclusive call do not appear. A number with no mark means an inactive call.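 The calls were made as follows: active = signal loss with fitted half-maximal concentration at or below twice the top valid tested dose in every test run; inconclusive = runs disagree, flat 30 to 70% signal loss, or poor fit; inactive = all runs flat, opposite direction, or potency beyond limit.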

The nature of the assay: general mammalian cell viability loss – inhibitor set, cherry-pick, set 2, cytotoxicity control for miR-122 modulator project, dose response (AID 720697).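 Also: 0% = median of neutral control wells and -100% = MG132 positive control wells.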 The settings on record: HEK293T viability, CellTiter-Glo luminescence, 48 h; series mostly up to 26 µM; activity change, negative = cytotoxicity: at the top concentration. For orientation: ATP-based viability assays read luminescence as a measure of living cells.
With `CNC(=O)C[C@H]1CC[C@@H]2[C@H](COc3ccc(NC(=O)Nc4cccc(F)c4)cc3C(=O)N2C)O1`, the “activity change, negative = cytotoxicity” value was 93.1%. To `C[C@@H]1CN([C@H](C)CO)C(=O)c2cc(-c3cncnc3)cnc2O[C@H]1CN(C)Cc1ccc(Oc2ccccc2)cc1` belongs 84.1%. Regarding `C[C@@H]1CN([C@@H](C)CO)C(=O)c2cccc(NC(=O)Nc3ccc4c(c3)OCO4)c2O[C@@H]1CN(C)Cc1ccc(Oc2ccccc2)cc1`, the “activity change, negative = cytotoxicity” value was 8.06%.

In the case of `CN(c1ccccc1)S(=O)(=O)c1ccc(C(=O)Nc2cccc(S(=O)(=O)N3CCOCC3)c2)cc1`, the “activity change, negative = cytotoxicity” value was -17.8%. `CCNC(=O)C[C@@H]1CC[C@H]2[C@@H](COc3ccc(NC(=O)c4ccc(C(F)(F)F)cc4)cc3C(=O)N2C)O1`: the “activity change, negative = cytotoxicity” value is 65.7% [at 23.5 µM]. The result for `CCNC(=O)Nc1ccc2c(c1)C(=O)N(C)[C@H]1CC[C@H](CC(=O)Nc3cccc(F)c3)O[C@@H]1CO2` reads 148%.
